Laboratory results taken from the supplement of paper PMC3545927.
This is one part of the list. No count for the full screen is at hand.

Biological target: furin, P09958
Experiment: furin cleavage Z-score vs untreated control; higher = more cleavage, active = 3.5 or more, inactive = 1 or less, 8 variable residues between constant flanks
Summary of the method: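 Sequencing of released DNA, tagged with adapters by PCR, gave read counts used as abundance. That DNA was freed when purified furin cut N-terminally bead-bound 8-mer peptides fused to a cDNA oligonucleotide, in 0.01 ml reactions at 1:10 enzyme:substrate in 50 mM HEPES pH 7.5 with CaCl2 and NaCl, lasting 7.5, 15 or 30 min. The cleavage Z-score was the lowess-adjusted log count versus furin-free reactions, scaled by median absolute deviation.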

furin, P09958, sequence (P09958 whole entry): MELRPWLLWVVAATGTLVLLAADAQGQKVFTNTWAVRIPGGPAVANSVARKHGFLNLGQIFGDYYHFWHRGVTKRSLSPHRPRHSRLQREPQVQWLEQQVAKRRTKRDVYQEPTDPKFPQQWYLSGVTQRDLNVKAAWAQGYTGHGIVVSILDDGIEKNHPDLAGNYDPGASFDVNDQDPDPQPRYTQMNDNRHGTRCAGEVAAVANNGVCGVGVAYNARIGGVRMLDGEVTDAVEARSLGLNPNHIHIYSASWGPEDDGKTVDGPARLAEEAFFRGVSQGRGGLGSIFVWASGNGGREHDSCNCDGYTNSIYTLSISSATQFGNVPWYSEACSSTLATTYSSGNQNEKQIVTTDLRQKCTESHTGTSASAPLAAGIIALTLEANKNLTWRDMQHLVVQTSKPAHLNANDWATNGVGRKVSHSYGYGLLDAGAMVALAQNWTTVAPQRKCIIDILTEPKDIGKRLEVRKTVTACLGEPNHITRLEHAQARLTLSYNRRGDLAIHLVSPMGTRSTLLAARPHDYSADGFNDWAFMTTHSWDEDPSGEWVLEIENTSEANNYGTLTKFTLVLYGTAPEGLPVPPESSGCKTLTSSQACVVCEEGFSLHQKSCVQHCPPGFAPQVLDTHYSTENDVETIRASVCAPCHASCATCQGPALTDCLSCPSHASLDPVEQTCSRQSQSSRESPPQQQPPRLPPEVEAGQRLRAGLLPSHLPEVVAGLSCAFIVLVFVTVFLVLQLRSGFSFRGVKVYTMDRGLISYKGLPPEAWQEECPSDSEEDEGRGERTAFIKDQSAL

Sequence | furin cleavage Z-score (7.5 min) | furin cleavage Z-score (15 min) | furin cleavage Z-score (30 min)
CATWVLVGGVAGNASASA [HC990] | 0.127 (inactive) | -1.42 (inactive) | 0.528 (inactive)
CAAYAAQGYKAGNASASA [HC782] | -0.0157 (inactive) | -1.07 (inactive) | -0.556 (inactive)
CAREFRIIFDAGNASASA [FS-2002] | -0.0827 (inactive) | -0.962 (inactive) | -0.343 (inactive)
CAPCEPEPDVAGNASASA [HC1241] | -0.464 (inactive) | 0.432 (inactive) | -0.805 (inactive)
CATTPVSGSWAGNASASA [HC43] | -0.371 (inactive) | 0.0296 (inactive) | 0.074 (inactive)
CAEVETSTWVAGNASASA [HC2192] | -0.139 (inactive) | -0.872 (inactive) | -0.676 (inactive)
CAEVVVSTWVAGNASASA [HC123] | 0.0781 (inactive) | -2.67 (inactive) | -0.513 (inactive)
CAYMNRRRRHAGNASASA [FS-320] | 5.9 (active) | 7.94 (active) | 6.26 (active)
CAVILLMCAVAGNASASA [HC597] | -0.0828 (inactive) | -1.86 (inactive) | -1.55 (inactive)
CAVALRRRRHAGNASASA [FS-1577] | 11.1 (active) | 12.6 (active) | 9.5 (active)
CAETMRRRRHAGNASASA [FS-928] | 10.4 (active) | 11.7 (active) | 10 (active)
CAPISRRRRHAGNASASA [FS-69] | 10.5 (active) | 12.1 (active) | 10.2 (active)
CAELITSCSSAGNASASA [HC1551] | -0.448 (inactive) | 0.888 (inactive) | -0.654 (inactive)
CACRASGVLTAGNASASA [HC1510] | -0.191 (inactive) | -0.919 (inactive) | -0.424 (inactive)
CAPVVTSTWVAGNASASA [HC2159] | 0.805 (inactive) | 0.48 (inactive) | 0.275 (inactive)
CAEVFCVQPEAGNASASA [HC1442] | -0.865 (inactive) | -0.957 (inactive) | -0.965 (inactive)
CAMMSRIFRHAGNASASA [FS-1236] | -0.468 (inactive) | -0.194 (inactive) | 1.99
CAMKIRRRRHAGNASASA [FS-275] | 6.27 (active) | 6.38 (active) | 5.11 (active)
CAVACCSMSYAGNASASA [HC2003] | -0.939 (inactive) | 1.22 | 0.305 (inactive)
CARMKRESLMAGNASASA [FS-3228] | 9.24 (active) | 10.5 (active) | 11.4 (active)
CARMKREITTAGNASASA [FS-2047] | 9.07 (active) | 9.89 (active) | 7.88 (active)
CARKKKEEEMAGNASASA [FS-2264] | -1.03 (inactive) | -1.15 (inactive) | -0.39 (inactive)

Sequence | furin cleavage Z-score (7.5 min) | furin cleavage Z-score (15 min) | furin cleavage Z-score (30 min)
CAEAADAILHAGNASASA [HC268] | 1.3 | -1.15 (inactive) | 0.548 (inactive)
CARMKREDLNAGNASASA [FS-2718] | 11.1 (active) | 11.1 (active) | 9.09 (active)
CARMKRYILHAGNASASA [FS-2222] | 2.82 | 6.82 (active) | 8.57 (active)
CARMKRVWDRAGNASASA [FS-2722] | 2.92 | -0.324 (inactive) | 0.97 (inactive)
CARMKRILQRAGNASASA [FS-2720] | 0.0731 (inactive) | 1.31 | 0.696 (inactive)
CATTPCTGSWAGNASASA [HC76] | 0.592 (inactive) | 0.698 (inactive) | 0.31 (inactive)
CAKQKALGLLAGNASASA [HC1025] | -0.454 (inactive) | 1.56 | 0.147 (inactive)
CALLLAAGVGAGNASASA [HC1659] | -1.34 (inactive) | -0.972 (inactive) | 0.0513 (inactive)
CADREVVTSTAGNASASA [HC2293] | 0.73 (inactive) | -0.878 (inactive) | 0.0278 (inactive)
CANVDQDLVGAGNASASA [HC712] | -0.364 (inactive) | -0.928 (inactive) | 0.183 (inactive)
CARHRRTPDRAGNASASA [FS-2555] | 3.94 (active) | 6.66 (active) | 4.45 (active)
CARHRARSVRAGNASASA [HC1621] | 5.03 (active) | 5.34 (active) | 5.83 (active)
CARHRRQIDRAGNASASA [FU5] | 8.52 (active) | 9.09 (active) | 7.54 (active)
CARALAHGVRAGNASASA [HC235] | -1.61 (inactive) | -0.489 (inactive) | -0.193 (inactive)
CACSQHLPYIAGNASASA [HC1016] | -1.19 (inactive) | -4.19 (inactive) | -2.45 (inactive)
CAGPLLCPAGAGNASASA [HC744] | -0.656 (inactive) | -1.61 (inactive) | -1.61 (inactive)
CATTPCSAHLAGNASASA [HC2478] | 0.336 (inactive) | 0.111 (inactive) | -0.164 (inactive)
CAVVCCSESYAGNASASA [HC2052] | -0.759 (inactive) | -0.905 (inactive) | -0.208 (inactive)
CAQRRRSIRDAGNASASA [FS-287] | 14.8 (active) | 16.3 (active) | 11.3 (active)
CAIPCRSIRDAGNASASA [FS-668] | 4.89 (active) | 6.2 (active) | 5.07 (active)
CAQRRRPTRPAGNASASA [FS-371] | -1.13 (inactive) | 0.703 (inactive) | -0.42 (inactive)
CASTTCSAHLAGNASASA [HC2518] | -0.961 (inactive) | -1.68 (inactive) | -0.439 (inactive)
